In the supplement of paper PMC6555819 one finds PBM binding z-score data, which are given here for 40 sequences.

The test system of one experiment is PPARg DBDmut IVT, anti-PPARg (DBD mutation: PPARg1 K132A/R137A, NR concentration 270 nM). The experiment can be described thus: PBM binding z-score (relative to random genomic background probes); higher = stronger binding; sequences stand for … in GC…GCGATTGACAGCGTAGAATGAAGG
In a few lines: (§1)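 On custom Agilent 4×180K arrays, double-stranded probes with 34-nt variable regions carried direct-repeat seeds, single-nucleotide variants, half-site ablations or random human genomic background. Ligand-free nuclear receptor dimers were applied for 1 h, and binding was read with antibodies against each partner (one per run). Binding z-scores come from regression-normalized fluorescence, with the random background probes as reference.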
Turning to GCTAGCAGGCCATTTGAGTCACTCAATGACGGGC, the PBM binding z-score is -2.18.
Still for that read-out and setting: next, TAGCCTAGGTCATTCAGGGGCCAGTATAGAAAGC: 0.357; ATCTCTAGTTAAAGTTCAGTGAAAGATCGATAGA: 1.48; ATATGTAGGTTAGCTGGGTTCATTCAGACTAGGC: 2.15.
Same read-out and setting: to TCTATTAGTTCATTAGGGCAACCGAAACAGCGGA belongs 1.13; to CCTGCTAGGTCATGGTCCGCTAATCTACAGTATG, -0.235; to TGTAGCAGGCCAGAGGGTCACTCAAGAGGTACGG, -0.849.
CGAACTAGGTCAGAACAAGACAGTGAAGGATGAT showed a PBM binding z-score of 1.93.
On the same count and under the same terms, next, ATCTCTAGGTAACAAGTTGAGTGAAAGAGAGGAC: 1.04.
On the same count and under the same terms, to AGTCAAAGCTCAGGACGAGGTAACGTAAAGCACG belongs -0.455; to ACTAGTTGGTCAGCTGAGGTCAGACACAATTCGG, 0.951; to CCTTACGGGTCACGCGGTTATAGCACGACGAGCG, 0.817.
Same read-out and setting: to TCTTGTAGAGCAAGCAGGTTAAGAAAGCCTGAGT belongs -0.908; to ATACCAAGGGGATCGTGAGGTCGTTGATACTAAC, 0.0346; to AGTCAAAGTTCAGGTCGAGGTAACGTAAAGCACG, 0.251.
Consider CCAGACAGGTGAGAAGGTAACCCAGCCTCGATTA, for which the PBM binding z-score was -0.618.
The same measure, in the same setting: next, CCTAGCAGGCCAATCTGGGTCACTCAAGGCTTGA: -0.836.
TCATATAGGTACAGGTGAAAGTCGAACGATATGA returned a PBM binding z-score of 1.06.
The same measure, in the same setting: next, CAAACTAGGTCAAGGACAAAGTCGGTTTGTGCCA: 1.42; TCAAATAGGTAATACAGGTGAAAGTCGGCATCTA: 1.14.
Same read-out and setting: to GCTTGTAGATCGAGGTTAAGAAAGACTAAGCTAA belongs 0.233; to ACTATTAGTTCAGACGAGGGCAACCGATAGGTTG, 0.802.
Still for that read-out and setting: next, AATATTAGTTGAGACGAGGGCAACCGATAGGTTG: 0.786.
As to GCATATAGGTAATACAAGGTGATAGTCCGATTGT, the PBM binding z-score was found to be 1.46.
Still for that read-out and setting: next, CCTACTGGTCCACGAAAGGTCATTGATTCAGTGA: -0.00763.
The same measure, in the same setting: to GCGAGTGGGGCATCAGCAGGTTACCATAACTTAA belongs -0.427; to AGAATGAGGTTGTTAAGATCAGGGAATTGCGGTC, -0.016; to TCCAGCAGGCCAGAGGGTCACTCAAGAGGTACGG, -1.27.
Still for that read-out and setting: next, GCTTGTAGATAAAGGTTAAGAAAGACTAAGCTAA: -0.0657; CAGCCTAGGTCTGGGCCAGTATAGGAGGAACGTT: -1.97.
For the sequence CCTAGTTGGTCGAGGTCACACACGCTATAGGTAC, the PBM binding z-score was -0.295.
The same measure, in the same setting: to ACTCGGAGCACAAAGGTCAGAGCTACGCCAGTGA belongs -0.435.
Same read-out and setting: to TCATATAGGTAAAAGGTGAAAGTCGGTGTGGTAA belongs 0.745; to CCTCGGAGGCCAGAAGGTCAGAGCTGTCCGCTTT, -1.89; to TATACAGGGTCAAAGGCCCGAGTACGAATGTCGA, 0.769.
Still for that read-out and setting: to CGTCCAAGGTCAATGCTCGGTCAGTGAAAGCATT belongs -0.828.
The sequence TCTATTACTTGAAGGGCAACCGACGAGTCCGTTT came in with a PBM binding z-score of 1.12.
Same read-out and setting: next, CCGAGTAGTTTATGGGGCATTCAGGCAACGGTGA: -0.259.
Same read-out and setting: next, TCGAGTAGATTAGTCGGGGCATTCAGCCAACATA: -0.113; CGTCCAAGATCAGCAGGTCAGTGAAAGCGACGTG: -0.238.

The test system of another experiment is PPARg homodimer (NR concentration 180 nM). The description is as above. The method, boiled down: as §1
GCTAGCAGGCCATTTGAGTCACTCAATGACGGGC registered a PBM binding z-score of -0.951.
Sequence TAGCCTAGGTCATTCAGGGGCCAGTATAGAAAGC registered a PBM binding z-score of 1.37.
The same measure, in the same setting: to ATCTCTAGTTAAAGTTCAGTGAAAGATCGATAGA belongs 2.14; to ATATGTAGGTTAGCTGGGTTCATTCAGACTAGGC, 2.07; to TCTATTAGTTCATTAGGGCAACCGAAACAGCGGA, 1.3.
Regarding CCTGCTAGGTCATGGTCCGCTAATCTACAGTATG, the PBM binding z-score was 0.575.
Same read-out and setting: next, TGTAGCAGGCCAGAGGGTCACTCAAGAGGTACGG: 0.876; CGAACTAGGTCAGAACAAGACAGTGAAGGATGAT: 1.19; ATCTCTAGGTAACAAGTTGAGTGAAAGAGAGGAC: 0.666.
Same read-out and setting: to AGTCAAAGCTCAGGACGAGGTAACGTAAAGCACG belongs 0.053; to ACTAGTTGGTCAGCTGAGGTCAGACACAATTCGG, 1.04.
On the same count and under the same terms, next, CCTTACGGGTCACGCGGTTATAGCACGACGAGCG: 1.05; TCTTGTAGAGCAAGCAGGTTAAGAAAGCCTGAGT: -0.862; ATACCAAGGGGATCGTGAGGTCGTTGATACTAAC: -0.227.
The sequence AGTCAAAGTTCAGGTCGAGGTAACGTAAAGCACG gave a PBM binding z-score of 2.76.
Sequence CCAGACAGGTGAGAAGGTAACCCAGCCTCGATTA returned a PBM binding z-score of 0.918.
In turn, CCTAGCAGGCCAATCTGGGTCACTCAAGGCTTGA displayed a PBM binding z-score of 0.786.
The same measure, in the same setting: next, TCATATAGGTACAGGTGAAAGTCGAACGATATGA: 0.632; CAAACTAGGTCAAGGACAAAGTCGGTTTGTGCCA: 2.03; TCAAATAGGTAATACAGGTGAAAGTCGGCATCTA: 0.815.
Same read-out and setting: next, GCTTGTAGATCGAGGTTAAGAAAGACTAAGCTAA: 0.235.
ACTATTAGTTCAGACGAGGGCAACCGATAGGTTG: the PBM binding z-score turned out to be 0.783.
The same measure, in the same setting: next, AATATTAGTTGAGACGAGGGCAACCGATAGGTTG: 1.36.
Same read-out and setting: to GCATATAGGTAATACAAGGTGATAGTCCGATTGT belongs 0.142; to CCTACTGGTCCACGAAAGGTCATTGATTCAGTGA, 4.11.
On the same count and under the same terms, next, GCGAGTGGGGCATCAGCAGGTTACCATAACTTAA: 0.496.
AGAATGAGGTTGTTAAGATCAGGGAATTGCGGTC showed a PBM binding z-score of 0.112.
On the same count and under the same terms, next, TCCAGCAGGCCAGAGGGTCACTCAAGAGGTACGG: 0.577.
Still for that read-out and setting: to GCTTGTAGATAAAGGTTAAGAAAGACTAAGCTAA belongs 0.422; to CAGCCTAGGTCTGGGCCAGTATAGGAGGAACGTT, -0.842; to CCTAGTTGGTCGAGGTCACACACGCTATAGGTAC, 3.81.
Same read-out and setting: next, ACTCGGAGCACAAAGGTCAGAGCTACGCCAGTGA: 2.92; TCATATAGGTAAAAGGTGAAAGTCGGTGTGGTAA: 2.06.
CCTCGGAGGCCAGAAGGTCAGAGCTGTCCGCTTT yielded a PBM binding z-score of 0.843.
Still for that read-out and setting: next, TATACAGGGTCAAAGGCCCGAGTACGAATGTCGA: 1.13.
The same measure, in the same setting: next, CGTCCAAGGTCAATGCTCGGTCAGTGAAAGCATT: 2.78; TCTATTACTTGAAGGGCAACCGACGAGTCCGTTT: 0.761; CCGAGTAGTTTATGGGGCATTCAGGCAACGGTGA: 0.266.
On the same count and under the same terms, next, TCGAGTAGATTAGTCGGGGCATTCAGCCAACATA: -0.53.
Sequence CGTCCAAGATCAGCAGGTCAGTGAAAGCGACGTG displayed a PBM binding z-score of 0.712.
